This is part of a sample that, as a whole, favours compounds with a hit. Of some 83,000 tested, about 20% had one in any assay.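 Compound tested at a single concentration for 48 hours in 96-well plates; a percent growth value below 10 was scored as active.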 Values without a mark were called inactive. The source made the active and inactive calls.

Test systems include SK-MEL-2 melanoma; EKVX NSCLC; SN12C renal; UO-31 renal; TK-10 renal; ACHN renal; CAKI-1 renal; A498 renal; CCRF-CEM leukemia; MOLT-4 leukemia; SR leukemia; RPMI-8226 leukemia; OVCAR-8 ovarian; OVCAR-5 ovarian; OVCAR-4 ovarian; SK-OV-3 ovarian; IGROV1 ovarian; OVCAR-3 ovarian; HS 578T breast; NCI/ADR-RES ovarian.
Assay in all cases: NCI-60 one-dose screen, 48 h (100 = growth as untreated, 0 = no growth, -100 = all killed)
Common to all, as to conditions: 10 µM unless noted

As for `Cc1ccc2nc(-c3c(CCCO)noc3N)[nH]c(=O)c2c1`, the growth is 105% in the assay with SK-MEL-2 melanoma; 101% in the assay on EKVX NSCLC; 111% in the assay with SN12C renal; 47% in the assay with UO-31 renal; 95.5% in the assay on TK-10 renal; 113% in the assay on ACHN renal. Besides, the growth in the assay on CAKI-1 renal was 97.1%; in the assay with A498 renal it was 104%; in the assay on CCRF-CEM leukemia, 88.5%; in the assay with MOLT-4 leukemia, 83.7%; in the assay on SR leukemia, 71.8%; with RPMI-8226 leukemia, 90.4%. The growth in the assay on OVCAR-8 ovarian was 106%; in the assay with OVCAR-5 ovarian, 120%; in the assay with OVCAR-4 ovarian, 97.4%; in the assay on SK-OV-3 ovarian it was 106%; in the assay with IGROV1 ovarian, 4.96% (active); in the assay with OVCAR-3 ovarian, 104%. Further, the growth in the assay on HS 578T breast was 104%; with NCI/ADR-RES ovarian it was 123%.
On to `Cc1sc2nc(CSc3nnc(-c4ccco4)o3)[nH]c(=O)c2c1C`, for which the growth in the assay with SK-MEL-2 melanoma is 96.4%; with EKVX NSCLC it was 110%; with SN12C renal it was 114%; in the assay with UO-31 renal, 106%; in the assay on TK-10 renal, 189%; with ACHN renal, 93.8%. The growth is 99.9% in the assay with CAKI-1 renal; 110% in the assay on A498 renal; 64.3% in the assay with CCRF-CEM leukemia; 48.7% with MOLT-4 leukemia; 56.6% with SR leukemia; 67.3% in the assay with RPMI-8226 leukemia. The growth was 104% in the assay on OVCAR-8 ovarian; 114% in the assay with OVCAR-5 ovarian; 105% with OVCAR-4 ovarian; 132% in the assay with SK-OV-3 ovarian; 109% in the assay with IGROV1 ovarian; 108% with OVCAR-3 ovarian. Further, the growth is 115% with HS 578T breast and 112% in the assay on NCI/ADR-RES ovarian.
Turning to `COc1cc2c(cc1OCCCCn1c(-c3cc(=O)c4ccccc4o3)nc3ccccc31)N=C[C@@H]1CCCN1C2=O`, the growth with SK-MEL-2 melanoma was 26.7%; with EKVX NSCLC, 129%; in the assay with SN12C renal, 102%; with UO-31 renal, 35.8%; in the assay with TK-10 renal, 157%; in the assay on ACHN renal, 93.1%. For the same compound, the growth is 82.8% in the assay on CAKI-1 renal; 121% with A498 renal; 49.4% with CCRF-CEM leukemia; 82.4% with MOLT-4 leukemia; 39.8% in the assay on SR leukemia; 67.7% in the assay on RPMI-8226 leukemia. For the same compound, the growth was 106% with OVCAR-8 ovarian; 111% in the assay on OVCAR-5 ovarian; 108% in the assay on OVCAR-4 ovarian; 109% in the assay with SK-OV-3 ovarian; -16.3% (active) in the assay with IGROV1 ovarian; 111% in the assay with OVCAR-3 ovarian. Also, the figures for the growth with HS 578T breast and with NCI/ADR-RES ovarian were 116% and 110%, respectively.
Turning to `CC/C=C\C[C@H]1C/C=C2/C(=O)C(Cl)=C[C@@H]2C/C=C\CCCC(=O)O1`, the growth was -44.1% (active) with SK-MEL-2 melanoma; -82% (active) in the assay on EKVX NSCLC; -1.11% (active) in the assay on SN12C renal; -93.8% (active) with UO-31 renal; -55.3% (active) in the assay on TK-10 renal; -64.6% (active) in the assay on ACHN renal. Further, the growth in the assay with CAKI-1 renal was 2.64% (active); in the assay with A498 renal it was -68.3% (active); in the assay on CCRF-CEM leukemia, -19.1% (active); with MOLT-4 leukemia it was -9.42% (active); with SR leukemia, -2.48% (active); in the assay on RPMI-8226 leukemia, -14.1% (active). The growth in the assay with OVCAR-8 ovarian was 3.57% (active); in the assay on OVCAR-5 ovarian it was -25% (active); with OVCAR-4 ovarian, -37.8% (active); in the assay on SK-OV-3 ovarian it was -6.42% (active); with IGROV1 ovarian, -41.7% (active); in the assay on OVCAR-3 ovarian, -96.1% (active). For the same compound, the results for the growth in the assay with HS 578T breast and in the assay on NCI/ADR-RES ovarian were 17.6% and 6.27% (active), respectively.
Regarding `Cc1cc(C)c2c(=O)[nH]c(SCC(=O)Nc3cccc(S(=O)(=O)N(C)C)c3)nc2n1`, the growth is 96.5% in the assay with SK-MEL-2 melanoma; 93.3% in the assay on EKVX NSCLC; 109% with SN12C renal; 94.6% with UO-31 renal; 98.4% in the assay with TK-10 renal; 108% in the assay on ACHN renal. Further, the growth was 107% in the assay with CAKI-1 renal; 104% with A498 renal; 89.1% with CCRF-CEM leukemia; 96.1% in the assay on MOLT-4 leukemia; 70.8% in the assay on SR leukemia; 87.5% with RPMI-8226 leukemia. In addition, the growth was 106% with OVCAR-8 ovarian; 97.4% in the assay with OVCAR-5 ovarian; 105% with OVCAR-4 ovarian; 103% with SK-OV-3 ovarian; 40.6% in the assay on IGROV1 ovarian; 111% in the assay on OVCAR-3 ovarian. The growth is 122% with HS 578T breast and 105% in the assay with NCI/ADR-RES ovarian.
For `C/C1=C\CCC2(C)OC2CC2CCC(C)(O)C(CC1)C2(C)C` (stereo not given), the growth is 106% in the assay on SK-MEL-2 melanoma; 81.1% in the assay with EKVX NSCLC; 101% in the assay on SN12C renal; 99.2% in the assay with UO-31 renal; 97% in the assay on TK-10 renal; 92.5% in the assay with ACHN renal. In addition, the growth with CAKI-1 renal was 87.7%; in the assay on A498 renal, 106%; in the assay with CCRF-CEM leukemia, 84.1%; with MOLT-4 leukemia it was 97.9%; with SR leukemia, 92.4%; in the assay on RPMI-8226 leukemia, 111%. Further, the growth was 89.8% with OVCAR-8 ovarian; 112% in the assay with OVCAR-5 ovarian; 99.7% in the assay on OVCAR-4 ovarian; 112% in the assay with SK-OV-3 ovarian; 93.9% with IGROV1 ovarian; 118% in the assay on OVCAR-3 ovarian. For the same compound, the growth is 83.8% in the assay on HS 578T breast and 104% in the assay with NCI/ADR-RES ovarian.
Take `CCOP(=O)(CCN1CCN(CCCCCOc2cc3c(cc2OC)C(=O)N2CCC[C@H]2C=N3)CC1)OCC`: the growth in the assay with SK-MEL-2 melanoma was 33.6%; in the assay on EKVX NSCLC it was 98.2%; in the assay with SN12C renal, 79%; in the assay with UO-31 renal, 28.3%; with TK-10 renal, 148%; in the assay on ACHN renal, 99.9%. Moreover, the growth with CAKI-1 renal is 57.3%; in the assay on A498 renal, 89.2%; in the assay with CCRF-CEM leukemia, 11%; in the assay with MOLT-4 leukemia, 19.9%; in the assay on SR leukemia, 28.7%; in the assay on RPMI-8226 leukemia, -10.5% (active). The growth in the assay on OVCAR-8 ovarian was 83.4%; in the assay with OVCAR-5 ovarian, 106%; in the assay with OVCAR-4 ovarian it was 87.8%; in the assay with SK-OV-3 ovarian, 118%; in the assay on IGROV1 ovarian, -26% (active); in the assay with OVCAR-3 ovarian, 119%. Besides, the growth in the assay with HS 578T breast was 84.5%; with NCI/ADR-RES ovarian, 88.5%.
Take `CN(C)C/C=C/C(=O)Nc1cc2c(Nc3cccc(Cl)c3F)ncnc2cc1OCCOC(F)F`: the growth was 70.1% in the assay on SK-MEL-2 melanoma; 19.2% in the assay on EKVX NSCLC; 12.6% with SN12C renal; 16.1% in the assay on UO-31 renal; 22.4% in the assay with TK-10 renal; 4.97% (active) in the assay on ACHN renal. The growth is 10.1% in the assay with CAKI-1 renal; -14.5% (active) with A498 renal; 63.1% in the assay on CCRF-CEM leukemia; 38.6% in the assay with MOLT-4 leukemia; 51.6% in the assay on SR leukemia; 58.6% in the assay on RPMI-8226 leukemia. For the same compound, the growth in the assay on OVCAR-8 ovarian is 34.7%; with OVCAR-5 ovarian, 29.7%; in the assay on OVCAR-4 ovarian, 27.9%; with SK-OV-3 ovarian, -0.955% (active); in the assay on IGROV1 ovarian it was -21.7% (active); in the assay on OVCAR-3 ovarian it was 23.9%. Besides, the results for the growth in the assay with HS 578T breast and with NCI/ADR-RES ovarian were 11.2% and 32.9%, respectively.

The values are drawn from PubChem BioAssay (NCI).
